Source: PubChem BioAssay AID1159580 (chemical genetic matrix, 2015)
Where “and” joins values, the source holds several entries; their conditions need not be identical. Identical values can stand only once. In all, about 5,500 compounds went through this assay and about 2,000 (36%) were called active. Another 18% or so got no clear call; they are omitted. Rule as the data show it: active = normalized growth mostly below about 0.91 (no sharp cut-off); inconclusive = no clear call, values can overlap the other calls; inactive = mostly above about 0.92. Some of the results follow.

Test: chemical genetic growth profiling, strain panel (AID 1159580);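 also: tested at 20 µM; growth read once vehicle control cultures reached saturation at 30 °C; 1 = growth at the plate median or of vehicle wells; lower values mean less growth of the strain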
Settings: growth OD

Measured: normalized growth

NC1CC1c1ccccc1 (stereo not drawn)
inactive: S. cerevisiae deletion strains, locus YAL013W, strain DEP1, active compounds read low 1.02 | S. cerevisiae deletion strains, locus YAL040C, strain CLN3, active compounds read low 0.989 | S. cerevisiae deletion strains, locus YBR021W, strain FUR4, active compounds read low 1.02 | S. cerevisiae deletion strains, locus YBR229C, strain ROT2, active compounds read low 1.02 | S. cerevisiae deletion strains, locus YCL029C, strain bik1, active compounds read low 0.985 | S. cerevisiae deletion strains, locus YCL061C, strain MRC1 (second series), active compounds read low 1.01 | S. cerevisiae deletion strains, locus YDL035C, strain GPR1, active compounds read low 1.02 | S. cerevisiae deletion strains, locus YDL074C, strain BRE1, active compounds read low 1.05 | S. cerevisiae deletion strains, locus YDL101C, strain DUN1, active compounds read low 1.03 | S. cerevisiae deletion strains, locus YDL134C, strain PPH21, active compounds read low 1.02 | S. cerevisiae deletion strains, locus YDL185W, strain tfp1, active compounds read low 0.989 | S. cerevisiae deletion strains, locus YDL192W, strain arf1, active compounds read low 0.988 | S. cerevisiae deletion strains, locus YDR101C, strain arx1, active compounds read low 0.976 | S. cerevisiae deletion strains, locus YDR150W, strain NUM1, active compounds read low 1.02 | S. cerevisiae deletion strains, locus YDR162C, strain NBP2, active compounds read low 1.03 | S. cerevisiae deletion strains, locus YDR318W, strain mcm21, active compounds read low 0.979 | S. cerevisiae deletion strains, locus YDR363W, strain ESC2, active compounds read low 0.946 | S. cerevisiae deletion strains, locus YDR388W, active compounds read low 0.981 | S. cerevisiae deletion strains, locus YDR502C, strain sam2, active compounds read low 0.995 | S. cerevisiae deletion strains, locus YEL061C, strain CIN8, active compounds read low 1.01 | S. cerevisiae deletion strains, locus YER002W, strain NOP16, active compounds read low 1.02 | S. cerevisiae deletion strains, locus YER110C, active compounds read low 0.981 | S. cerevisiae deletion strains, locus YER155C, strain BEM2, active compounds read low 1.01 | S. cerevisiae deletion strains, locus YER167W, strain BCK2, active compounds read low 1.01 | S. cerevisiae deletion strains, locus YGL078C, strain dbp3, active compounds read low 0.988 | S. cerevisiae deletion strains, locus YGL086W, strain mad1, active compounds read low 0.975 | S. cerevisiae deletion strains, locus YGL248W, strain PDE1, active compounds read low 1.03 | S. cerevisiae deletion strains, locus YGR078C, strain PAC10, active compounds read low 1.02 | S. cerevisiae deletion strains, locus YGR135W, strain pre9, active compounds read low 0.994 | S. cerevisiae deletion strains, locus YGR229C, strain SMI1, active compounds read low 1.02 | S. cerevisiae deletion strains, locus YGR252W, strain gcn5, active compounds read low 0.922 | S. cerevisiae deletion strains, locus YHR030C, strain SLT2, active compounds read low 1.01 | S. cerevisiae deletion strains, locus YHR079C, strain IRE1 (second series), active compounds read low 0.981 | S. cerevisiae deletion strains, locus YHR094C, strain hxt1, active compounds read low 0.99 | S. cerevisiae deletion strains, locus YHR129C, strain ARP1, active compounds read low 1.02 | S. cerevisiae deletion strains, locus YHR200W, strain rpn10, active compounds read low 0.991 | S. cerevisiae deletion strains, locus YIL066C, strain RNR3, active compounds read low 1.02 | S. cerevisiae deletion strains, locus YIL073C, strain SPO22, active compounds read low 0.972 | S. cerevisiae deletion strains, locus YIL125W, strain kgd1, active compounds read low 0.987 | S. cerevisiae deletion strains, locus YIR030C, strain dcg1, active compounds read low 0.993 | S. cerevisiae deletion strains, locus YJL095W, strain BCK1, active compounds read low 1.03 | S. cerevisiae deletion strains, locus YJL134W, strain LCB3, active compounds read low 1.02 | S. cerevisiae deletion strains, locus YJL168C, strain set2, active compounds read low 0.988 | S. cerevisiae deletion strains, locus YJL187C, strain SWE1 (second series), active compounds read low 1.02 | S. cerevisiae deletion strains, locus YJR043C, strain POL32, active compounds read low 0.992 | S. cerevisiae deletion strains, locus YJR075W, strain HOC1, active compounds read low 1.01 and 1.03 | S. cerevisiae deletion strains, locus YKL009W, strain mrt4, active compounds read low 1.01 | S. cerevisiae deletion strains, locus YKL068W, active compounds read low 0.997 | S. cerevisiae deletion strains, locus YKL085W, strain MDH1 (second series), active compounds read low 1.03 | S. cerevisiae deletion strains, locus YKL085W, strain MDH1, active compounds read low 1.03 | S. cerevisiae deletion strains, locus YKL190W, strain CNB1, active compounds read low 1.02 | S. cerevisiae deletion strains, locus YKR001C, strain vps1, active compounds read low 0.987 | S. cerevisiae deletion strains, locus YLR039C, strain RIC1, active compounds read low 1.06 | S. cerevisiae deletion strains, locus YLR058C, strain SHM2, active compounds read low 1.02 | S. cerevisiae deletion strains, locus YLR102C, strain apc9, active compounds read low 0.996 | S. cerevisiae deletion strains, locus YLR262C, strain YPT6, active compounds read low 1.05 | S. cerevisiae deletion strains, locus YLR268W, strain sec22, active compounds read low 0.989 | S. cerevisiae deletion strains, locus YLR330W, strain CHS5, active compounds read low 1.01 | S. cerevisiae deletion strains, locus YLR342W, strain FKS1 (second series), active compounds read low 0.994 | S. cerevisiae deletion strains, locus YLR371W, strain rom2, active compounds read low 0.984 | S. cerevisiae deletion strains, locus YLR418C, strain cdc73, active compounds read low 0.992 | S. cerevisiae deletion strains, locus YML016C, strain PPZ1, active compounds read low 1.03 | S. cerevisiae deletion strains, locus YML032C, strain rad52, active compounds read low 0.975 | S. cerevisiae deletion strains, locus YML124C, strain tub3, active compounds read low 0.997 | S. cerevisiae deletion strains, locus YMR078C, strain ctf18, active compounds read low 0.981 | S. cerevisiae deletion strains, locus YMR223W, strain ubp8, active compounds read low 0.972 | S. cerevisiae deletion strains, locus YMR263W, strain SAP30, active compounds read low 1.03 | S. cerevisiae deletion strains, locus YMR307W, strain GAS1, active compounds read low 0.976 and 1.01 | S. cerevisiae deletion strains, locus YNL067W, strain RPL9B, active compounds read low 1.03 | S. cerevisiae deletion strains, locus YNL128W, strain TEP1, active compounds read low 1.03 | S. cerevisiae deletion strains, locus YNL153C, strain GIM3, active compounds read low 1.03 and 0.972 | S. cerevisiae deletion strains, locus YNL175C, strain NOP13, active compounds read low 0.999 | S. cerevisiae deletion strains, locus YNL197C, strain WHI3, active compounds read low 1.01 | S. cerevisiae deletion strains, locus YNL224C, strain SQS1, active compounds read low 1 | S. cerevisiae deletion strains, locus YNL233W, strain BNI4, active compounds read low 1.02 | S. cerevisiae deletion strains, locus YNL250W, strain rad50, active compounds read low 1.01 | S. cerevisiae deletion strains, locus YNL271C, strain bni1, active compounds read low 0.978 | S. cerevisiae deletion strains, locus YNL298W, strain CLA4, active compounds read low 0.996 | S. cerevisiae deletion strains, locus YNL307C, strain MCK1, active compounds read low 0.979 | S. cerevisiae deletion strains, locus YNL322C, strain KRE1, active compounds read low 1.02 | S. cerevisiae deletion strains, locus YNR052C, strain pop2, active compounds read low 0.968 | S. cerevisiae deletion strains, locus YOL006C, strain TOP1, active compounds read low 1.09 | S. cerevisiae deletion strains, locus YOL147C, strain pex11, active compounds read low 0.989 | S. cerevisiae deletion strains, locus YOR061W, strain CKA2, active compounds read low 1.02 | S. cerevisiae deletion strains, locus YOR069W, strain VPS5, active compounds read low 1.01 | S. cerevisiae deletion strains, locus YOR083W, strain WHI5 (second series), active compounds read low 1 | S. cerevisiae deletion strains, locus YOR136W, strain idh2, active compounds read low 0.981 | S. cerevisiae deletion strains, locus YOR144C, strain elg1, active compounds read low 0.984 | S. cerevisiae deletion strains, locus YOR184W, strain ser1, active compounds read low 0.976 | S. cerevisiae deletion strains, locus YOR316C, strain cot1, active compounds read low 0.992 | S. cerevisiae deletion strains, locus YPL055C, strain LGE1, active compounds read low 1.06 and 0.992 | S. cerevisiae deletion strains, locus YPL241C, strain CIN2, active compounds read low 1.02 | S. cerevisiae deletion strains, locus YPR119W, strain clb2, active compounds read low 0.994 | S. cerevisiae deletion strains, locus YPR141C, strain kar3, active compounds read low 0.99 | S. cerevisiae deletion strains, locus YPR163C, strain tif3, active compounds read low 0.988 | S. cerevisiae deletion strains, locus YPR167C, strain met16, active compounds read low 0.985 | S. cerevisiae deletion strains, strain wtn01, active compounds read low 0.988 | S. cerevisiae strains, strain wild type, active compounds read low 1.01
